Shown are actives, neighbours in structure and some others; about 20% of the full set was active somewhere.
Cycloheximide cs: affects cycloheximide protein synthesis inhibition readout, counter-screen | max response, % | hit rate 12% among 300,000 | cell reporter, cycloheximide protein synthesis inhibition counterscreen; in the data active = max response mostly above about 13%, no sharp cut-off; inactive = mostly below about 14%; also: read at 38.3 µM for the half of the compounds with a filed dose; 0% is about no effect
HCMV antiviral: inhibitors of human cytomegalovirus; HFF cells, HCMV-luciferase reporter, 72 h; active compounds read low; activity change, negative = inhibition, % at 57.5 µM; hit rate 4.5% among 410,000; AID 1259415; in the data active = activity change below about -60%; inconclusive = no clear call, values can overlap the other calls; inactive = above about -39%; also: % is scaled to controls: 0 for no effect and ±100 for the full control effect
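Two-dose cell screen: HFF monolayers treated with compounds and infected with luciferase-expressing HCMV at 1 PFU/cell, 72 h at 37C, then lysed for luciferase measurement.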
Pf growth 48h: inhibits P. falciparum growth in the first generation, 48 h | P. falciparum luciferase growth in erythrocytes, 48 h | Potency, µM (doses to about 28.7 µM), without a hit: at the highest dose activity change, negative = inhibition, actives largely listed as inhibitors | hit rate 5.9% among 310,000 | AID 504832; also: potency is read from the fitted curve at half-maximal effect; % is scaled to controls: 0 for no effect and ±100 for the full control effect
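Firefly luciferase activity from engineered P. falciparum reports growth; inhibitors lower the luminescent signal. Cultures contained 2% hematocrit erythrocytes at 0.1% final parasitemia.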
Pf growth 96h: P. falciparum growth inhibition at 96 hour, primary screen for plastid delayed-death inhibitors; Potency, µM (titrated, usually from 28.7 µM), without a hit: top-dose activity change, negative = inhibition, most hits filed as inhibitors; P. falciparum luciferase reporter growth, 96 h; hit rate 6.9% among 320,000; AID 504834; also: potency is read from the fitted curve at half-maximal effect; % is scaled to controls: 0 for no effect and ±100 for the full control effect
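Compounds incubated with erythrocytes infected by luciferase-expressing P. falciparum (2% hematocrit, 0.05% parasitemia final) for 96 hours, 37 C in 5% CO2. Growth inhibition scored as decreased luciferase luminescence.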
Shiga inhibitor: inhibitors of Shiga toxin in Vero cells; Vero cells, Shiga toxin protein synthesis inhibition reporter; inhibition, % at 38.7 µM; hit rate 9.2% among 290,000; in the data active = inhibition mostly above about 28%, no sharp cut-off; inactive = mostly below about 43%; also: 0% is about no effect
* marks the source's active call; other numbers are inactive results; i = inactive; ? = inconclusive; / = not tested or not shown; + = active, no number; [ ] = dose if it differs, or a comment. Unless noted, calls follow the shape of the dose curve; as a rule, active = well fitted inhibition curve with a large enough effect; inconclusive = small, poorly fitted or top-dose-only effect, or another doubt; inactive = no such curve, though single readings can be large or run the other way.

SMILES | Cycloheximide cs | HCMV antiviral | Pf growth 48h | Pf growth 96h | Shiga inhibitor
CCOc1ccc(CNC(=O)Cn2nc(C)c3sc4ccccc4c3c2=O)cc1 | / | 18 | / | / | /
CC(=O)Nc1ccccc1C(=O)OCc1ccc(F)cc1 | 32* | -22 | 36% | 10% | 37
CCCC1=C(C(=O)OCC)C(c2ccco2)C(C#N)=C(N)O1 (stereo unspecified) | 5 | 2 | 2% | ? | -17
Cc1cccc(NC(=O)CCSc2ccccc2)c1C | 12* | -2 | 15% | -5% | 19
CCC(=O)Nc1cccc(C(=O)/C=C/c2cc(Br)ccc2OC)c1 | -3 | -104* | ? | / | -20
C/C(=N\NC(=O)C(N)=O)c1cccc(C(F)(F)F)c1 | 5 | -7 | 0% | ? | 9
COc1cc(CCCN2C(=S)NC[C@@H]2c2ccccc2)cc(OC)c1OC | 1 | -99* | ? | ? | -12
COc1cccc(C2=NOC(C(=O)NCc3ccco3)C2)c1 (stereo unspecified) | 23 | -10 | -6% | ? | 21
COc1cc(/C=C(/C#N)c2nc3ccccc3[nH]2)ccc1OCc1ccc(C(=O)O)o1 | 10 | -18 | ? | ? | 50
Cc1ccc(C(=O)/C=C/Nc2ccc(S(=O)(=O)Nc3cc(C)nc(C)n3)cc2)cc1 | 29* | -21 | ? | 1% | 29
CN1/C(=C\C(=O)COC(=O)c2ccc([N+](=O)[O-])o2)C(C)(C)c2ccccc21 | 14 | -22 | ? | 13µM* | 18
O=C(Nc1cccc(-n2cnnn2)c1)C1CCCN(Cc2cccc(C(F)(F)F)c2)C1 (stereo unspecified) | 1 | / | 15µM* | -24% | -9
Cc1cc(CNC(=O)C2(C(F)(F)F)C/C(=C\Cc3ccccc3)CCCO2)nn1C (stereo unspecified) | -2 | -10 | / | / | -4
Cc1ccc(C(=O)NCCCc2ccccc2)s1 | 53* | 8 | ? | ? | 134*
COc1cccc(C(=O)NC2CCN(CC(=O)Nc3ccccc3Cl)CC2)c1 | -6 | 9 | -4% | -4% | -13
Cc1cccc(NC(=O)C2CCCN(S(=O)(=O)c3c(C)[nH]c(=O)[nH]c3=O)C2)c1C (stereo unspecified) | / | 3 | / | / | /
C=CCC1(CC=C)CCCN1C(=O)c1ccc2oc(CCCC)nc2c1 | / | 93 | / | / | /
O=C1CC(c2cccc(Cl)c2)CC(O)=C1C=Nc1cccc(Cl)c1 (stereo unspecified) | -1 | -39 | 14% | 73% | 4
CCCCCCN1CC(O)=C(c2ccccc2)C1=N | 6 | -5 | -12% | / | -7
Cc1ccc(C(=O)NCc2nc3ccccc3[nH]2)o1 | 34* | -2 | -1% | 5% | 97*
CC(C)CN(C(=O)COC(=O)CN1C(=O)c2ccccc2C1=O)c1c(N)n(Cc2ccccc2)c(=O)[nH]c1=O | / | -15 | -16% | 5% | /
CCCCNC(=O)Nc1nc2ccc(CC)cc2s1 | 34* | -29 | 44% | 45% | 73*
Cc1ccsc1C1NC(=O)c2c(sc3c2CCCC3)N1 (stereo unspecified) | 28* | / | 250% | 231% | +
Cc1ccc(-c2ncccc2OC(=O)C23CC4CC(CC(C4)C2)C3)cc1 | 13 | -26 | ? | 9.3µM* | 32
Cc1ccc(N/N=C(\C#N)C(=N)N2CCCCC2)cc1 | 46* | 40 | 216% | -21% | 82*
SMILES | Cycloheximide cs | HCMV antiviral | Pf growth 48h | Pf growth 96h | Shiga inhibitor
Cc1cc(C2CC(=O)Nc3ccccc3S2)c(C)s1 (stereo unspecified) | -3 | -15 | 62% | 51% | -6
O=C(CN1CCN(S(=O)(=O)c2ccc(F)c(Cl)c2)CC1)N1CCOCC1 | / | -19 | -7% | ? | /
Cc1ccc(C(=O)OCC(=O)Nc2ccc(C)c(S(=O)(=O)N3CCCCC3)c2)o1 | / | 12 | / | / | /
Cc1oc2ccc(NS(=O)(=O)c3ccc(C(C)(C)C)cc3)cc2c1C(=O)Nc1ccccc1 | 0 | -15 | ? | -8% | 1
CN(CC(=O)Nc1ccc(F)cc1)C(=O)c1cc(-c2ccco2)nc2ccccc12 | / | -3 | ? | ? | /
COc1ccc(C(CNC(=O)c2oc3cc(C)c(Cl)cc3c2C)N2CCCCC2)cc1 (stereo unspecified) | -5 | 5 | 5.2µM* | -5% | -9
COc1ccc(-c2noc(CCC(=O)NCCCN3CCN(c4ccccc4F)CC3)n2)cc1 | 13 | -67* | 0% | 1% | 12
O=C(CCN1C(=O)C2C3C=CC(C3)C2C1=O)Nc1ccc2ncccc2c1 (stereo unspecified) | 45* | -3 | 37% | 59% | 64*
COc1ccc(Cl)cc1NC(=O)Cn1c(=O)n(Cc2ccc(F)cc2)c(=O)c2cccnc21 | / | 2 | / | / | /
Cc1ccc(C)c(CSc2nnc(-c3cccnc3)o2)c1 | 1 | 3 | ? | 13µM* | -2
CCc1ccccc1NC1=NCC(=O)N1Cc1ccc2c(c1)OCO2 | -3 | 68 | -19% | 4.1µM* | -6
CCN(CC1CCCN(CCc2cccc(F)c2)C1)C(=O)c1cc(C)oc1C (stereo unspecified) | -7 | -15 | ? | 5.2µM* | 10
CC(C)(C)NC(=O)C(c1cccnc1)N(C(=O)c1ccc(Cl)nc1)C1CCCC1 (stereo unspecified) | -2 | -5 | 9% | ? | 27
CN(C)CCCNC(=O)/C(=C\c1ccc(-c2ccc(Br)cc2)o1)NC(=O)c1ccccc1 | -9 | ? | 10µM* | ? | -24
COC(=O)CSc1nc2ccc(C)cc2cc1C#N | 36* | 43 | i | -20% | 149*
Cc1cc(N)n(-c2nc(-c3cccnc3)nc3ccccc23)n1 | 33* | 27 | ? | 336% | 64*
C/C(=N\NC(=O)c1ccccc1[N+](=O)[O-])c1c(O)cc(C)oc1=O | -2 | 85 | 0% | 43% | 8
O=C(O)c1ccccc1C(=O)NNc1ccc(Cl)cc1 | 11* | 5 | 7% | -1% | 49*
NC(=O)/C(=C/c1ccco1)NC(=O)/C=C/c1ccccc1 | 2 | 17 | -3% | ? | -4
O=C(Nc1ccccc1F)N1CC(=O)N2[C@H](CO)[C@H](c3ccc(Br)cc3)[C@@H]2C1 | / | 18 | / | / | /
Cc1cc(C(=O)C(C)OC(=O)c2ccc(NC(=O)CC#N)cc2)c(C)n1-c1ccc(OC(F)F)cc1 (stereo unspecified) | / | ? | 5.9µM* | ? | /
c1ccc(COc2cccc(CNCc3ccccn3)c2)cc1 | 34* | -37 | -14% | -23% | 65*
COC(=O)c1cccc(-n2cnnn2)c1 | -3 | 14 | 8% | 4% | -3
CCOC(=O)c1cnc(-n2nc(C)cc2C)nc1NNc1nc(C)cc(C)n1 | 1 | -21 | 0.59µM* | 2.9µM* | -8
C/C(CC(=O)Nc1ccc2c(c1)OCCO2)=N\NC(=O)c1cccc(O)c1 | 33* | 31 | 28% | ? | 84*
CCc1nnc(NC(=O)c2nc(S(=O)(=O)Cc3ccccc3)ncc2Cl)s1 | 75* | -101* | 4% | 0% | 114*
NC(=S)N/N=C/c1ccc(C23CC4CC(CC(C4)C2)C3)cc1 | 22* | / | 2.6µM* | ? | 79*
Cc1cc(C(=O)CSc2ncnc3ccccc23)c(C)n1C1CC1 | / | -10 | ? | ? | /
CC(=O)N1N=C(c2cccc([N+](=O)[O-])c2)OC1(C)c1cccs1 (stereo unspecified) | 6 | 73 | -9% | -10% | 8

Assay outcomes from PubChem BioAssay.
